Data as given in the supplement of paper PMC9399229.
Where a name gives a salt, the structure may show the parent alone. In all, about 1,900 compounds were measured (“relative cell viability (CellTiter-Glo), compound plus cabozantinib, relative to the cabozantinib arm (arm median 1.05; reference not stated)”: median about 1.1, lowest 2% from about 0.15 on). This is one part of a sample in which the lowest values are shown more often than they occur.

Each compound was assayed on Hep3B (assay: relative cell viability (CellTiter-Glo), compound plus cabozantinib, relative to the cabozantinib arm (arm median 1.05; reference not stated) (fraction); higher = more viable cells (less growth inhibition)). Conditions: cabozantinib 2 µM; 4 days.

Compound	relative cell viability
NCC(=O)O.[C-]#[O+].[C-]#[O+].[C-]#[O+].[Cl][Ru]	0.978
c1ccc2c(c1)Nc1ccccc1S2 [Phenothiazine]	1.17
CN(C)CCc1ccc(O)cc1 [Hordenine]	1.11
O=C(NCC1CCOCC1)c1cnc(Nc2ccc(Cl)cc2Cl)nc1C(F)(F)F	1.02
CC(=O)O[C@H]1C[C@@H]2CC[C@@H]3[C@H](CC[C@@]4(C)[C@H]3C[C@H]([N+]3(C)CCCCC3)[C@@H]4OC(C)=O)[C@@]2(C)C[C@@H]1[N+]1(C)CCCCC1 [Pancuronium dibromide]	1.06
C#C[C@]1(O)C=C[C@H]2[C@@H]3CCC4=CC(=O)CC[C@@H]4[C@H]3CC[C@@]21CC [Gestodene]	0.965
CCc1c(C(=O)C(N)=O)c2c(OCC(=O)O)cccc2n1Cc1ccccc1	1.05
CCC1(c2cccc(O)c2)CCCCN(C)C1 (stereo not given) [Meptazinol HCl]	1.13
CN(C)Cc1c[nH]c2ccccc12 [Gramine]	1.06
Cc1cc2c(C(C)C)c(O)c(O)c(C=O)c2c(O)c1-c1c(C)cc2c(C(C)C)c(O)c(O)c(C=O)c2c1O [Gossypol]	1.15
CCC1=C[C@H]2CN3CCc4c([nH]c5ccccc45)[C@](C(=O)OC)(C2)[C@H]13 [Catharanthine]	1.06
C[C@H]1CCC/C=C/[C@@H]2C[C@H](O)C[C@H]2[C@H](O)/C=C/C(=O)O1 [Brefeldin A]	0.105
CN1[C@@H]2CC[C@H]1C[C@@H](OC(=O)[C@H](CO)c1ccccc1)C2 [Hyoscyamine]	1.1
Cc1sc2c(c1C)C(c1ccc(Cl)cc1)=N[C@@H](CC(=O)Nc1ccc(O)cc1)c1nnc(C)n1-2	0.454
CC1(C)CC(O)CC(C)(C)N1[O] [Tempol]	1.03
CC(=O)Nc1ccc(Cc2ccc(NC(C)=O)cc2)cc1	1.07
[O-][n+]1ccccc1[S-].[O-][n+]1ccccc1[S-].[Zn+2] [Zinc Pyrithione]	0.0184
Cc1ccc(-n2nccn2)c(C(=O)N2CCN(c3nc4cc(Cl)ccc4o3)CC[C@H]2C)c1 [Suvorexant (MK-4305)]	0.987
C[C@@H]1O[C@@H](O[C@H]2C[C@@H](O)[C@]3(CO)[C@H]4[C@H](O)C[C@]5(C)[C@@H](C6=CC(=O)OC6)CC[C@]5(O)[C@@H]4CC[C@]3(O)C2)[C@H](O)[C@H](O)[C@H]1O [Ouabain]	0.105
CC(C)=CCC[C@]1(C)C=Cc2c(O)c3c(c(CC=C(C)C)c2O1)O[C@]12C(=C[C@@H]4C[C@H]1C(C)(C)O[C@@]2(C/C=C(/C)C(=O)O)C4=O)C3=O [Gambogic Acid]	0.118
